Rows were chosen to be rich in hits. Some 3.2% of all compounds tested hit in one or more screens of this group.
AMA1 RON2 block = qHTS for Inhibitors of AMA1-RON; Towards Development of Antimalarial Drug Lead: Primary Screen; Plasmodium falciparum AMA1 (3D7) - RON2 peptide interaction; AlphaScreen AMA1-biotinylated RON2 peptide binding; actives 0.2% (n = 360,000); Potency, µM (titrated, usually from 58.2 µM), for the others: at the highest dose activity change, negative = inhibition, actives largely listed as inhibitors; AID 720542, 2013;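 note: 0% = vehicle wells and -100% = peptide control; nearly all actives have a fitted effect of over 45% in size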
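AMA1 (3D7) with his tag at 25 nM final met compounds first, then biotinylated RON2 peptide at 25 nM; detection used donor plus acceptor beads, 10 µg/mL apiece, read by AlphaScreen after 30 min at room temperature.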
RE007 growth inh = qHTS Assay for Inhibitors of the HIV-1 protein Vpr; S. pombe RE007 Vpr strain, BacTiter-Glo ATP luminescence, 24 h; Potency, µM (series often up to 92.2 µM), inactives show at the top dose activity change, negative = less growth, usual class: inhibitors; actives 0.21% (n = 360,000); AID 651644, 2012; active = well fitted falling curve with a large enough effect; inconclusive = small, poorly fitted or top-dose-only effect; inactive = no such curve, though single readings can be large or run the other way; note: nearly all actives have a fitted effect of over 50% in size
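Fission yeast strain RE007, carrying one chromosomally integrated HIV-1 vpr copy, was seeded at OD 0.01 in PMG+AL medium with 23 nL pinned compound. After 24 h at 30 °C and 99% humidity, viability was read by BacTiter-Glo luminescence.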
LmPK inh = qHTS Assay for Inhibitors of Leishmania Mexicana Pyruvate Kinase (LmPK). purified LmPK, Kinase-Glo ATP luminescence, 1 h. Potency, µM (doses to about 57.5 µM), for inactives: top-dose activity change, negative = inhibition, actives largely listed as inhibitors. actives 0.37% (n = 290,000). AID 1721, 2009
Target sequence (Q27686 whole entry, looked up): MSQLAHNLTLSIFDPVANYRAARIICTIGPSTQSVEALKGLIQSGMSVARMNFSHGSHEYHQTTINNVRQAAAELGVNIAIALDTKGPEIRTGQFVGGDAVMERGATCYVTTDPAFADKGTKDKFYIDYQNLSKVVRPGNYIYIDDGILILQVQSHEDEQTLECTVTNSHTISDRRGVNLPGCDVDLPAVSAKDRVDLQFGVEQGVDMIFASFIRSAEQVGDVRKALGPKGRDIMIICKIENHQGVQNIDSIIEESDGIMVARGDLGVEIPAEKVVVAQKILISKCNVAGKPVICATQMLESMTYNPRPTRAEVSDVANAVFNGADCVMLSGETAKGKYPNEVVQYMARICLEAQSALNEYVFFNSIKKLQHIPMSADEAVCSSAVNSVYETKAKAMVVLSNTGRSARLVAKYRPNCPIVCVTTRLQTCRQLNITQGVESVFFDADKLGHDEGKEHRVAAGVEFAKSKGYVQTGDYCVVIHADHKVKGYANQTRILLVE
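Pyruvate kinase activity monitored as ATP production (luciferase luminescence). Conditions: 0.1 nM enzyme, 0.5 mM PEP, 0.1 mM ADP, 1 h, RT; normalized against uninhibited and no-enzyme wells.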
Sm TGR inh = qHTS Assay for the Inhibitors of Schistosoma Mansoni Peroxiredoxins; Schistosoma mansoni thioredoxin glutathione reductase (TGR), Q962Y6; Potency, µM (highest dose often 114 µM), for inactives: at the top dose activity change, negative = inhibition, usual class: inhibitors; purified TGR, DTNB reduction, TNB absorbance 405 nm; actives 3% (n = 360,000); note: nearly all actives have a fitted effect of over 60% in size
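Kinetic colorimetric format: TGR-catalysed, NADPH-driven DTNB reduction monitored via TNB absorbance. Enzyme dispensed at 20 nM; compound exposure 15 min at room temperature before reaction start.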
TbPYK inhibitor = qHTS of Trypanosoma Brucei Inhibitors. pyruvate kinase (Trypanosoma brucei), Q57TT1. TbPYK enzyme, Kinase-Glo Plus ATP luminescence, 45 min. Potency, µM (highest dose often 76.8 µM), for inactives: top-dose activity, negative = inhibition, hits mostly inhibitors. actives 0.12% (n = 410,000). AID 624173, 2012; note: nearly all actives have a fitted effect of over 50% in size
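Luminescent Kinase-Glo Plus end-point after 45 min room-temperature reaction of T. brucei pyruvate kinase started with 130 uM ADP (final). Buffer TEA 50 mM pH 7.2 with KCl, MgCl2, BSA, Tween-20; titration-based qHTS with fitted concentration-effect curves.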
* marks the source's active call; other numbers are inactive results; ? = inconclusive; nt = no result given; ! = not confirmed by another sample; [ ] = another dose, or the depositor's remark. Unless noted, calls come from the whole dose curve; as a rule, active = well fitted curve in the direction sought with a large enough effect; inconclusive = small, poorly fitted or top-dose-only effect, or another doubt; inactive = no such curve, though single readings can be large; an effect the other way counts as inactive or inconclusive. Unless noted, % is set by controls: 0 for no effect and ±100 for the full control effect; potency is the fitted concentration of half-maximal effect.

SMILES	AMA1 RON2 block	RE007 growth inh	LmPK inh	Sm TGR inh	TbPYK inhibitor
Cc1cc([N+](=O)[O-])nn1CC(=O)c1ccccc1	-6%	16%	1%	21%	0%
COc1ccc2nc(NC(=O)c3cccs3)sc2c1	-1%	?	13µM*	-2%	4%
COc1ccc(C(C)=O)cc1COC(=O)Cc1cc(OC)c(OC)c(OC)c1	-1%	6%	6%	11µM*	1%
Cc1ccc(CNc2ccc3c(c2)OCO3)cc1	?	-20%	-1%	45µM*	-8%
CCCCn1c(-c2ccco2)nc2ccccc2c1=O	-7%	-7%	-4%	56µM*	3%
CCC(=O)Nc1cc(ON=C(C)C)cc([N+](=O)[O-])c1	17%[11.6 µM]	34%	0%	0%	-1%
CCOC(=O)C1=C(C)OC(N)=C(C#N)C1c1cc2cc(C)ccc2nc1N1CCCCC1 (stereo not drawn)	6%	4%	2%	3.5µM*	-11%
CCc1cccc(NC(=O)Cn2c(=O)n3nc(-c4cccc(F)c4)nc3c3ccccc32)c1	nt	nt	nt	14%	1%
Cc1ccc(C)c(N2CCN(C(=O)CCS(=O)(=O)c3ccc4c(c3)CC(=O)N4C)CC2)c1	nt	nt	nt	?	-6%
CCCCc1[nH]c(=O)c(C#N)c2c1CSC(C)(C)C2	3%	7%	-3%	32µM*	-4%
CC(C)C(C)(C#N)NC(=O)CSc1nc2scc(-c3ccco3)c2c(=O)n1-c1ccccc1 (stereo not drawn)	-16%	6%	4%	?	-12%
CCOC(=O)C1CCCN(C(=O)c2ccc(-c3ccc([N+](=O)[O-])cc3)o2)C1 (stereo not drawn)	?	?	nt	6.3µM*	?
Cc1cc(C)c(SSc2nnnn2-c2ccccc2)c(C)c1	-7%	13%	nt	nt	3.5µM*
Cc1c(NC2=C(Cl)C(=O)N(c3ccccc3)C2=O)c(=O)n(-c2ccccc2)n1C	-20%	-23%	-7%	?	-6%
Fc1cccc(NCc2cn3ccccc3n2)c1	3%	7%	-22%	-22%	2%
CCc1ccc(-c2nc(CS(=O)CC(=O)NC3CC3)c(C)o2)cc1 (stereo not drawn)	-15%	3%	0%	4µM*	5%
Cc1ccc(CS(=O)Cc2ccc(C(=O)N3CCN(c4cccc(C)c4C)CC3)o2)cc1 (stereo not drawn)	-17%	6%	nt	nt	0%
COc1ccccc1NC(=O)c1c(NC(=O)Cc2ccccc2)sc2c1CCC(C(C)(C)C)C2 (stereo not drawn)	nt	nt	nt	6%	0%
CS(=O)(=O)Nc1cccc(C2=NN(S(=O)(=O)c3ccc(F)cc3)C(c3cccs3)C2)c1 (stereo not drawn)	-17%	19%	2%	-13%	6%
Cc1ccc(-c2noc(C3CCCN(S(=O)(=O)c4ccc5ccccc5c4)C3)n2)o1 (stereo not drawn)	-6%	-11%	-1%	40µM*	5%
Fc1ccc(C(c2ccc(F)cc2)N2CCN(CC=Cc3ccccc3)CC2)cc1	nt	nt	nt	nt	-6%
Cc1cccc(OCC(=O)N/N=C/C=C/c2ccco2)c1	8%	nt	-1%	40µM*	-3%
O=C(/C=C/c1ccc(-c2cccc([N+](=O)[O-])c2)o1)N1CCOCC1	-18%	2%	0%	40µM*	-12%
CCOC(=O)c1cccc(NC(=O)c2cc(CN3CCOCC3)on2)c1	nt	nt	nt	-1%	-1%
COc1ccc(-c2nc3ccccc3s2)cc1	9%	?	13µM*	nt	?
O=C1CC(N2CCOCC2)C(=O)N1c1ccc2c(c1)OCO2 (stereo not drawn)	2%	-2%	4%	50µM*	-1%
CC1(C(=O)O)CCC2(C)CCC3(C)C(=CC(=O)[C@@H]4C5(C)CC[C@H](O[C@H]6O[C@H](C(=O)O)C(O)C(O)[C@H]6O[C@@H]6O[C@H](C(=O)O)C(O)C(O)C6O)C(C)(C)[C@@H]5CCC43C)[C@@H]2C1 (stereo partly drawn)	nt	nt	nt	nt	9%
O=C(Nc1ccccc1CC[N+](=O)[O-])N1CCN(c2ccccc2)CC1	-23%	-3%	-9%	2.2µM*	-9%
COc1ccc(C)cc1-n1c(-c2ccncc2)n[nH]c1=S	0%	10%	10µM*	-2%	14µM*

Screening data (PubChem)
